Measurements: the supplement of paper PMC6522484
± gives the standard deviation of the averaged measurements.

What was measured:
DLD1 [1] = experiment: cell viability (CellTiter-Glo) relative to plate median (fraction of plate median); higher = more viable cells; details: 5 µM; treatment time 24 h; reporter: 7TFP
Outline: (§1)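 Values are well luminescence normalised to the plate median, from either a firefly luciferase or a CellTiterGlo readout on parallel plates. The cells, colorectal cancer lines stably transduced with lentiviral 7TFP or TCF4/Wnt firefly luciferase reporters, were treated with library compounds at a final 5 µM for 24 h. The mean of two independent replicates is listed.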

HCT116 = experiment: as above; details: 5 µM; treatment time 24 h; reporter: TCF4/Wnt
Outline: as §1

SW480 [2] = experiment: as above; details: 5 µM; treatment time 24 h; reporter: 7TFP
Outline: as §1

DLD1 [3] = experiment: TCF/Wnt firefly luciferase reporter signal relative to plate median (fraction of plate median); higher = higher Wnt reporter signal; details: 5 µM; treatment time 24 h; reporter: 7TFP
Outline: as §1

SW480 [4] = experiment: as above; details: 5 µM; treatment time 24 h; reporter: 7TFP
Outline: as §1

SMILES | cell viability (DLD1 [1]) | cell viability (HCT116) | cell viability (SW480 [2]) | TCF/Wnt firefly luciferase reporter signal (DLD1 [3]) | TCF/Wnt firefly luciferase reporter signal (SW480 [4])
Oc1cc(O)c2c(c1)O[C@H](c1cc(O)c(O)c(O)c1)[C@H](O)C2 | 0.94 ± 0.059 | 0.897 ± 0.19 | 0.973 ± 0.024 | 0.925 ± 0.024 | 1.07
NC(=O)c1cc[n+](CC2=C(C(=O)O)N3C(=O)[C@@H](NC(=O)[C@@H](c4ccccc4)S(=O)(=O)[O-])[C@H]3SC2)cc1 | 1.01 ± 0.055 | 0.983 ± 0.067 | 1.07 ± 0.085 | 0.967 ± 0.17 | 0.9605 ± 0.0078
CN1Cc2c(N)cccc2C(c2ccccc2)C1 (stereo not given) | 1.05 ± 0.014 | 1.15 ± 0.021 | 1.03 ± 0.05 | 1.02 ± 0.14 | 1.04 ± 0.014
O=C1c2ccccc2C(=O)c2c(O)c(O)cc(O)c21 | 1.02 ± 0.052 | 0.96 ± 0.14 | 1.09 ± 0.092 | 1.17 ± 0.028 | 0.873 ± 0.044
COCCc1ccc(OCC(O)CNC(C)C)cc1 (stereo not given) | 1.14 ± 0.057 | 0.959 ± 0.025 | 1.01 ± 0.018 | 1.14 ± 0.042 | 1.055 ± 0.0071
Cc1ccccc1OCC(O)CO (stereo not given) | 0.958 ± 0.042 | 0.983 ± 0.0099 | 0.999 ± 0.03 | 1.02 ± 0.15 | 1.04 ± 0.014
OC(CCN1CCCCC1)(c1ccccc1)c1ccccc1 | 0.982 ± 0.068 | 0.916 ± 0.051 | 1.02 ± 0.014 | 0.834 ± 0.2 | 0.878 ± 0.019
NC(=O)NC(=O)Cc1ccccc1 | 1.02 ± 0.014 | 1.16 ± 0.035 | 1.02 ± 0.037 | 1.12 ± 0.064 | 0.94 ± 0.08
OC[C@H]1O[C@@H](Oc2ccc(O)cc2)[C@H](O)[C@@H](O)[C@@H]1O | 0.965 ± 0.04 | 0.989 ± 0.072 | 0.936 ± 0.018 | 0.963 ± 0.095 | 0.975 ± 0.033
Cc1onc(-c2ccccc2)c1-c1ccc(S(N)(=O)=O)cc1 | 0.844 ± 0.058 | 1.02 ± 0.03 | 1.05 ± 0.1 | 0.91 ± 0.044 | 0.956 ± 0.17
CCC(C)(C)C(=O)O[C@H]1C[C@@H](C)C=C2C=C[C@H](C)[C@H](CC[C@@H]3C[C@@H](O)CC(=O)O3)[C@H]21 | 0.864 ± 0.23 | 0.8745 ± 0.005 | 0.99 ± 0.071 | 0.902 ± 0.34 | 0.827 ± 0.41
COc1cc(-c2cc(=O)c3c(O)c(OC)c(OC)c(OC)c3o2)cc(OC)c1OC | 0.948 ± 0.073 | 1.06 ± 0.098 | 0.956 ± 0.02 | 1.02 ± 0.028 | 0.936 ± 0.021
CO[C@@H]1[C@H](O)[C@@H](C)O[C@@H](OC[C@H]2[C@@H]3O[C@H]3/C=C/C(=O)[C@@](C)(O)C[C@H](C)[C@H](O[C@@H]3O[C@H](C)C[C@H](OC)[C@H]3O)[C@@H](C)/C=C/C(=O)O[C@@H]2C)[C@@H]1OC [Chalcomycin] | 1.04 ± 0.083 | 1.1 ± 0.071 | 1.01 ± 0.048 | 0.869 ± 0.094 | 0.965 ± 0.034
Nc1c2c(nc3ccccc13)CCCC2O (stereo not given) | 1.01 ± 0.018 | 1.12 ± 0.028 | 0.954 ± 0.021 | 0.932 ± 0.016 | 0.931 ± 0.03
OC[C@@H](O)[C@@H](O[C@@H]1O[C@H](CO)[C@H](O)[C@H](O)[C@H]1O)[C@H](O)[C@@H](O)CO | 1.02 ± 0.038 | 0.904 ± 0.067 | 0.979 ± 0.021 | 0.781 ± 0.083 | 1.03 ± 0.1
CC(C(=O)O)c1cccc(Oc2ccccc2)c1 (stereo not given) | 0.968 ± 0.088 | 0.98 ± 0.0057 | 0.988 ± 0.06 | 1.04 ± 0.085 | 1.11 ± 0.042
COC(=O)[C@@H]1[C@H]2C[C@H]3c4[nH]c5ccccc5c4CCN3C[C@@H]2CC[C@@H]1O | 0.964 ± 0.033 | 1.08 ± 0.13 | 1.005 ± 0.0071 | 0.919 ± 0.16 | 0.9165 ± 0.0021
COc1cccc2c1C(=O)c1c(O)c3c(c(O)c1C2=O)C[C@@](O)(C(C)=O)C[C@@H]3O[C@H]1C[C@H](N)[C@H](O)[C@H](C)O1 | 0.958 ± 0.027 | 0.575 ± 0.037 | 1.03 ± 0.1 | 0.781 ± 0.21 | 0.564 ± 0.26
C[C@H]1[C@H](C)CC[C@]2(CO)CC[C@]3(C)C(=CC[C@@H]4[C@@]5(C)CC[C@H](O)C(C)(C)[C@@H]5CC[C@]43C)[C@H]12 | 1 ± 0.042 | 1.02 ± 0.12 | 1 ± 0.05 | 0.871 ± 0.16 | 0.915 ± 0.048
CO/N=C(\C(=O)N[C@@H]1C(=O)N2C(C(=O)OC(C)OC(C)=O)=C(COC(N)=O)CS[C@H]12)c1ccco1 (stereo not given in full) | 1.03 | 1.05 ± 0.079 | 0.9685 ± 0.005 | 0.981 ± 0.027 | 1
CC(=O)[C@H]1CC[C@H]2[C@@H]3C[C@H](C)C4=CC(=O)CC[C@]4(C)[C@H]3[C@@H](O)C[C@]12C | 0.979 ± 0.12 | 0.981 ± 0.042 | 0.958 ± 0.029 | 1.01 ± 0.069 | 1 ± 0.022
C=CC(C)(O)CCC=C(C)CCC=C(C)C (mixture of isomers) | 1.09 | 0.977 ± 0.075 | 0.94 ± 0.0028 | 0.8335 ± 0.00071 | 0.851 ± 0.15
Cc1onc(-c2ccccc2)c1C(=O)N[C@@H]1C(=O)N2[C@@H]1SC(C)(C)[C@@H]2C(=O)O | 0.978 ± 0.032 | 0.891 ± 0.1 | 0.978 ± 0.0014 | 1.21 ± 0.071 | 1.11 ± 0.028
O=C1C=CC(=C(c2ccc(O)cc2)c2ccc(O)cc2)C=C1 | 0.99 ± 0.057 | 0.944 ± 0.018 | 1.01 ± 0.035 | 0.851 ± 0.038 | 0.93 ± 0.099
CC(C(=O)O)c1cccc(C(=O)c2ccccc2)c1 (stereo not given) | 1.14 ± 0.13 | 0.931 ± 0.035 | 1.04 ± 0.028 | 0.9355 ± 0.0064 | 1.03 ± 0.014
Cn1c(=O)c2nc[nH]c2n(C)c1=O | 0.996 ± 0.13 | 1.04 ± 0.021 | 1.07 ± 0.035 | 1.19 ± 0.014 | 0.986 ± 0.077
COc1ccc(C=CC(=O)O)cc1OC | 0.993 ± 0.0099 | 1.06 ± 0.085 | 1.02 ± 0.053 | 1.12 ± 0.042 | 0.987 ± 0.033
CC(C)=CCC[C@@H](C)[C@H]1CC[C@@]2(C)C3=C(CC[C@]12C)[C@@]1(C)CC[C@H](O)C(C)(C)[C@@H]1CC3 | 1 ± 0.029 | 1.01 ± 0.12 | 0.994 ± 0.0085 | 0.952 ± 0.023 | 0.83 ± 0.05
Nc1nc(/C(=C/CC(=O)O)C(=O)N[C@@H]2C(=O)N3C(C(=O)O)=CCS[C@H]23)cs1 | 0.988 ± 0.06 | 1.03 ± 0.021 | 0.985 ± 0.0042 | 1.13 ± 0.22 | 1.01 ± 0.052
